Inconclusive results are not listed. Where a call stands in place of a potency, no number is given. Values without a mark were called inactive. Activity calls are given as the source filed them. The call rests on the fitted dose curve.
Biological target: 5-hydroxytryptamine receptor 2A (Homo sapiens) (UniProt P28223)
Assay: 5-hydroxytryptamine receptor 2A (HTR2A) small molecule agonists, cell-based qHTS assay (AID 1963587); further: nearly all actives have a fitted effect of over 30% in size
Settings: HTR2A-CHO cells, calcium flux fluorescence, agonist mode; series mostly up to 76.8 µM
Source text: National Center for Advancing Translational Sciences [NCATS]
Division of Preclinical Innovation [DPI]
U.S. Environmental Protection Agency [EPA]
National Institutes of Environmental Health Sciences [NIEHS]
National Toxicology Program [NTP]
U.S. Food and Drug Administration [FDA]
The HTR2A receptor is a subtype of the 5-HT2 receptor that belongs to the serotonin receptor family and is a G protein-coupled receptor (GPCR). The HTR2A-CHO cell line stably expressing human 5-hydroxytryptamine receptor 2A (HTR2A) can be used for screening agonists of interactions between 5-HT2 and its ligands. The HTR2A-CHO calcium flux assay is a homogeneous fluorescence-based assay for detecting the intracellular calcium level using FDSS kinetic plate reader system.
HTR2A-CHO cells were dispensed at 2000 cells/3uL/well in 1536-well black-clear bottom plates using a Multidrop Dispenser. After the assay plates were incubated at a 37 C/5% CO2 incubator for 18 h, 3 uL of Dye Loading Buffer was transferred to the assay plate by a Flying Reagent Dispenser. The assay plates were incubated at 37 C for 1h. For agonist mode, 23 nL of compounds dissolved in DMSO, positive controls or DMSO only was transferred to the assay plate by a pin tool. The fluorescence intensity in the plates was measured using FDSS 7000EX kinetic plate reader for 2 min at 1 sec intervals.
Potency means the concentration at half of the fitted maximal effect.

5-hydroxytryptamine receptor 2A (Homo sapiens), sequence (P28223 whole entry, looked up): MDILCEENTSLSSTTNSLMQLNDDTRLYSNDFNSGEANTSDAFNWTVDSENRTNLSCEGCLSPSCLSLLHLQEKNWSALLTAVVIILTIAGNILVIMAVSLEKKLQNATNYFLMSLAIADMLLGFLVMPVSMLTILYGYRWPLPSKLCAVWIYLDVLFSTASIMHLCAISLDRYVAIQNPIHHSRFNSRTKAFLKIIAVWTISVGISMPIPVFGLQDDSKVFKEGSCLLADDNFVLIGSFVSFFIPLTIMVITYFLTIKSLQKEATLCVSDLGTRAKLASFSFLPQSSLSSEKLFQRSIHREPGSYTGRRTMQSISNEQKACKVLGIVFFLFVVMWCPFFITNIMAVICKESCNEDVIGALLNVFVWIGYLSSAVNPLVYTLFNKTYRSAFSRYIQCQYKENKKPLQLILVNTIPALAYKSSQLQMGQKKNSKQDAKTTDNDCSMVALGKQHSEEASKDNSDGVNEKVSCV

Which Potency does the source give for `COP(=S)(OC)Oc1ccc(S(N)(=O)=O)cc1` here?
The Potency was “inactive”.

Which Potency does the source give for `COc1cc(OC)nc(NC(=O)NS(=O)(=O)c2ncccc2OCC(F)(F)F)n1` here?
Its Potency is “inactive”.

`CCOC(=O)OC1=C(c2cc(C)ccc2C)C(=O)NC12CCC(OC)CC2` (stereo not given) was tested. Which Potency did it give?
The Potency was “inactive”.

For `Cn1c(CCCC(=O)O)nc2cc(N(CCCl)CCCl)ccc21`, which Potency is on record?
Its Potency is “inactive”.

For `O=CNC(N1CCN(C(NC=O)C(Cl)(Cl)Cl)CC1)C(Cl)(Cl)Cl` (stereo not given), which Potency is on record?
Its Potency is “inactive”.

Which Potency does the source give for `CCOP(=S)(OCC)Oc1ccc(Cl)cc1Cl` here?
The Potency was “inactive”.

With `S=C=NCc1ccccc1` as the compound, how does the Potency read?
The Potency was “inactive”.

With `CCOP(=S)(OCC)SCS(=O)(=O)CC` as the compound, how does the Potency read?
The Potency was “inactive”.

How did the Potency turn out when `C=CC(=O)[O][Sn]([CH2]CCC)([CH2]CCC)[CH2]CCC` was run?
The Potency was 12.3 µM (active).

For `O=c1[nH]c(Cl)c(Cl)cc1Cl`, which Potency is on record?
Its Potency is “inactive”.

How did the Potency turn out when `COCc1cnc(C2=NC(C)(C(C)C)C(=O)N2)c(C(=O)O)c1` (stereo not given) was run?
The Potency was “inactive”.

Which Potency does the source give for `O=C(CBr)Nc1ccc(Cl)cc1C(=O)c1ccccc1F` here?
The Potency was “inactive”.

Which activation does the source give for `CC(=O)OCC1=C(C(=O)O)N2C(=O)[C@@H](N)[C@H]2SC1` here?
The activation was 1.54% [at 15.9 µM].

Which Potency does the source give for `c1cncc([C@@H]2CCCCN2)c1` here?
The Potency was “inactive”.

For `CCOC(=O)/C=C(C)/C=C/C[C@@H](C)CCCC(C)C`, which Potency is on record?
The Potency was “inactive”.

How did the Potency turn out when `O=C(O)COc1ccc(Cl)cc1` was run?
The Potency was “inactive”.

How did the Potency turn out when `O=S(=O)(O)C(F)(F)C(F)(F)C(F)(F)C(F)(F)F` was run?
The Potency was “inactive”.

Which Potency does the source give for `c1coc(-c2nc3ccccc3[nH]2)c1` here?
The Potency was “inactive”.

For `C/C(=C\c1ccccc1)[N+](=O)[O-]`, which Potency is on record?
The Potency was “inactive”.

`CN1CCC(O)(c2ccc(F)cc2)C(C(=O)c2ccc(F)cc2)C1` (stereo not given) was tested. Which Potency did it give?
Its Potency is “inactive”.

How did the Potency turn out when `FC(Cl)(Cl)C(F)(Cl)Cl` was run?
The Potency was “inactive”.

`Cc1nc2ccccc2c(=O)n1-c1ccccc1Cl` was tested. Which Potency did it give?
Its Potency is “inactive”.

Which Potency does the source give for `ClC1=C(Cl)[C@]2(Cl)[C@H]3[C@H]([C@H]4C=C[C@H]3C4)[C@@]1(Cl)C2(Cl)Cl` here?
The Potency was “inactive”.

`O=C(Cl)C(Cl)(Cl)Cl` was tested. Which Potency did it give?
The Potency was “inactive”.

With `N#CNC#N` as the compound, how does the Potency read?
Its Potency is “inactive”.

`C=CCC1=C(C)[C@@H](OC(=O)[C@@H]2[C@@H](C=C(C)C)C2(C)C)CC1=O` was tested. Which Potency did it give?
The Potency was “inactive”.

`CC(C)(Cl)[N+](=O)[O-]` was tested. Which Potency did it give?
Its Potency is “inactive”.

Which Potency does the source give for `O=C(NC(=O)c1c(F)cccc1F)Nc1cc(Cl)c(OC(F)(F)C(F)F)c(Cl)c1` here?
Its Potency is “inactive”.

For `CCC(C)(NC(=O)c1cc(Cl)c(C)c(Cl)c1)C(=O)CCl` (stereo not given), which Potency is on record?
The Potency was 49.3 µM (active).

For `Clc1cccc(SC2CCNCC2)n1`, which Potency is on record?
Its Potency is 0.0849 µM (active).

How did the Potency turn out when `C[As+](C)(C)CC(=O)[O-]` was run?
The Potency was “inactive”.

For `Fc1cccc(Cl)c1CCl`, which Potency is on record?
Its Potency is “inactive”.

`c1ccc2nc(N3CCNCC3)ccc2c1` was tested. Which Potency did it give?
Its Potency is 0.0048 µM (active).

`O=C1c2ccccc2C(=O)C1C(=O)C(c1ccccc1)c1ccccc1` was tested. Which Potency did it give?
The Potency was “inactive”.

`[O]=[Cd]` was tested. Which Potency did it give?
Its Potency is “inactive”.

How did the Potency turn out when `CCSCc1ccccc1OC(=O)NC` was run?
The Potency was “inactive”.

Which Potency does the source give for `COc1ccc2c(C(=O)c3ccc(Cl)cc3)c(C)n(CC(=O)O)c2c1` here?
The Potency was “inactive”.

How did the Potency turn out when `[Cl][Sn]([c]1ccccc1)([c]1ccccc1)[c]1ccccc1` was run?
The Potency was 10.4 µM (active).

`N#C/C=C/C#N` was tested. Which Potency did it give?
The Potency was “inactive”.

Which Potency does the source give for `Cc1cc(C2CC2)nc(Nc2ccccc2)n1` here?
The Potency was “inactive”.
